# Measured values from article PMC5540273 (PLoS ONE, 2017).
# Several values for one entry are separate records, joined by “and”; a condition that tells them apart may be missing. Equal values may be shown once. Read-outs that look alike come from different tables or passages of the source.
# What was measured:
# Details in all cases: concentration: 1 μM, replicates: in singlicate, n = 1
# IRAK3 = test system: IRAK3
# IRAK4 = test system: IRAK4
# ITK = test system: ITK
# [1] = test system: JAK1(JH1domain-catalytic)
# [2] = test system: JAK1(JH2domain-pseudokinase)
# [3] = test system: JAK2(JH1domain-catalytic)
# [4] = test system: JAK3(JH1domain-catalytic)
# JNK1 = test system: T1, JNK1
# T1 construct: gene MAPK8
# JNK2 = test system: T2, JNK2
# T2 construct: gene MAPK9
# JNK3 = test system: T3, JNK3
# T3 construct: gene MAPK10
# 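Note: KINOMEscan kinase panel screen.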
compound,measurement,setting,value
CCc1ccnc(/C=C/c2n[nH]c3cc(Sc4ccccc4C(=O)NC)ccc23)c1,%Inh,IRAK3,32%
same,%Inh,IRAK4,5%
same,%Inh,ITK,1%
same,%Inh,[1],0%
same,%Inh,[2],0%
same,%Inh,[3],0%
same,%Inh,[4],0%
same,%Inh,JNK1,0%
same,%Inh,JNK2,3%
same,%Inh,JNK3,0%
C[C@@H](Oc1cc(-n2cnc3ccc(NC(=O)NC(C)(C)C)cc32)sc1C(N)=O)c1ccccc1Cl [GSK346294],%Inh,IRAK3,12%
same,%Inh,IRAK4,0%
same,%Inh,ITK,14%
same,%Inh,[1],2%
same,%Inh,[2],0%
same,%Inh,[3],0%
same,%Inh,[4],0%
same,%Inh,JNK1,0%
same,%Inh,JNK2,6%
same,%Inh,JNK3,0%
CC(C)(CN)c1nc(-c2ccc(Cl)c(O)c2)c(-c2ccncc2)[nH]1.O=C(O)C(F)(F)F [SB-477794],%Inh,IRAK3,0%
same,%Inh,IRAK4; 1 µM,43% and 0%
same,%Inh,ITK; 1 µM,9% and 0%
same,%Inh,[1]; 1 µM,28% and 15%
same,%Inh,[2]; 1 µM,0% and 2%
same,%Inh,[3]; 1 µM,18% and 8%
same,%Inh,[4]; 1 µM,0% and 28%
same,%Inh,JNK1; 1 µM,41% and 32%
same,%Inh,JNK2; 1 µM,85% and 80%
same,%Inh,JNK3; 1 µM,93.6% and 92.8%
NCCNS(=O)(=O)c1ccc(-c2ccnc3[nH]ccc23)cc1 [GSK977617],%Inh,IRAK3; 1 µM,60% and 39%
same,%Inh,IRAK4; 1 µM,22% and 8%
same,%Inh,ITK; 1 µM,66% and 44%
same,%Inh,[1]; 1 µM,38% and 26%
same,%Inh,[2]; 1 µM,32% and 25%
same,%Inh,[3]; 1 µM,95.6% and 90.8%
same,%Inh,[4]; 1 µM,83% and 84%
same,%Inh,JNK1; 1 µM,42% and 18%
same,%Inh,JNK2; 1 µM,30% and 9%
same,%Inh,JNK3; 1 µM,27% and 15%
